From the supplement of paper PMC7411054
Structures can show the parent of a compound that is named as a salt.

The compounds below were run on HepG2-TUBA1B-RELA (assay: lowest phenotypically active concentration; higher = less potent). Conditions: treatment time: 24 h.
Method in brief: (§1)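 Four wells per concentration (0.3, 1, 3 or 9 µM) were treated for 24 h in each of fifteen gene-edited reporter lines from A549, HepG2 and WPMY1 cells, then imaged live. After normalising live-cell features to solvent control wells, deviation was defined as ≥3 of 4 wells lying past the 95th percentile of control Euclidean distances. Reproducibility was defined as a median replicate Pearson correlation above the 95th percentile of non-replicates. Both had to hold for phenotypic activity.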

| Structure (SMILES) | lowest phenotypically active concentration |
| --- | --- |
| COc1cc(N2CCC(N)CC2)ccc1Nc1ncc(Cl)c(-c2c[nH]c3ccccc23)n1 | 1 µM |
| Cc1noc(C)c1-c1ccc2c(c1)nc(CCc1ccc(OCCCN(C)C)cc1)n2CCN1CCOCC1 | 9 µM |
| Cc1cc(Nc2ccc(NC(=O)c3ccc(Nc4ccnc5ccccc45)cc3)cc2)nc(N)n1 | 3 µM |
| C[C@]1(O)C[C@@H](c2nc(-c3ccc4ccc(-c5ccccc5)nc4c3)c3c(N)nccn32)C1 [linsitinib] | 9 µM |
| O=C(O)C[C@H](O)C[C@H](O)/C=C/c1c(C2CC2)nc2ccccc2c1-c1ccc(F)cc1 [Pitavastatin calcium] | 1 µM |
| CN1[C@@H]2CC[C@H]1C[C@@H](OC(c1ccccc1)c1ccccc1)C2 [benztropine] | 9 µM |
| NS(=O)(=O)c1nn2cc(-c3ccccc3)nc2s1 | 9 µM |

The compounds below were run on WPMY1-ACTB-RAB5A in the same assay as above. Conditions: treatment time: 24 h.
Method in brief: as §1

| Structure (SMILES) | lowest phenotypically active concentration |
| --- | --- |
| CC/C(=C(\CC)c1ccc(O)c(CN(CC)CC)c1)c1ccc(O)c(CN(CC)CC)c1 | 1 µM |
| COc1ccc(CCNCc2ccc(OCc3ccc(Cl)nc3)c(OC)c2)cc1OC [SBE 13 hydrochloride] | 9 µM |
| Cc1noc(C)c1Cn1cc(C#N)c2cc(Oc3ccc(NC(=O)[C@@H]4CCCN4)cc3)ccc21 | 9 µM |
| COc1c(C=O)c(O)cc2c1C(=O)c1ccccc1C2=O [Damnacanthal] | 9 µM |
| CC(C)OC(=O)c1cc2c(OCC(O)CNC(C)(C)C)cccc2[nH]1 (stereo not drawn) | 3 µM |
| COc1ccccc1OCCNCC(O)COc1cccc2[nH]c3ccccc3c12 (stereo not drawn) [Carvedilol] | 9 µM |
| CCCCOc1cc(C(=O)NCCN(CC)CC)c2ccccc2n1 [cinchocaine] | 9 µM |
| O=S(=O)(c1cccc2cnccc12)N1CCCNCC1 [fasudil] | 3 µM |
| CSc1ccc2c(c1)N(CCC1CCCCN1C)c1ccccc1S2 (stereo not drawn) [thioridazine] | 9 µM |
| CCCNCC(O)COc1ccccc1C(=O)CCc1ccccc1 (stereo not drawn) [propafenone] | 9 µM |
| O=C(O)[C@@H]1[C@H]2C[C@H]3c4[nH]c5ccccc5c4CCN3C[C@@H]2CC[C@@H]1O [Yohimbinic acid monohydrate] | 9 µM |
| COc1cc(N2CCC(N)CC2)ccc1Nc1ncc(Cl)c(-c2c[nH]c3ccccc23)n1 | 1 µM |
| Cc1noc(C)c1-c1ccc2c(c1)nc(CCc1ccc(OCCCN(C)C)cc1)n2CCN1CCOCC1 | 9 µM |
| Cc1ccc(NC(=O)c2cccc(N(C)C)c2)cc1NC(=O)c1ccc(O)cc1 | 9 µM |
| Cc1cc(Nc2ccc(NC(=O)c3ccc(Nc4ccnc5ccccc45)cc3)cc2)nc(N)n1 | 3 µM |
| Cc1ccc(NC2=CC(=O)c3sc(C)nc3C2=O)cc1 [Ryuvidine] | 1 µM |
| C[C@]1(O)C[C@@H](c2nc(-c3ccc4ccc(-c5ccccc5)nc4c3)c3c(N)nccn32)C1 [linsitinib] | 9 µM |
| O=C(O)C[C@H](O)C[C@H](O)/C=C/c1c(C2CC2)nc2ccccc2c1-c1ccc(F)cc1 [Pitavastatin calcium] | ≤ 0.3 µM |
| NC(=O)c1cccc(-c2cc(Nc3ccc(OC(F)(F)F)cc3)ncn2)c1 | 3 µM |
| NS(=O)(=O)c1nn2cc(-c3ccccc3)nc2s1 | 9 µM |

The compounds below were run on WPMY1-CANX-COX4 in the same assay as above. Conditions: treatment time: 24 h.
Method in brief: as §1

| Structure (SMILES) | lowest phenotypically active concentration |
| --- | --- |
| CC/C(=C(\CC)c1ccc(O)c(CN(CC)CC)c1)c1ccc(O)c(CN(CC)CC)c1 | 1 µM |
| Cn1cc(C2=C(c3ccc(Cl)cc3Cl)C(=O)NC2=O)c2ccccc21 | 1 µM |
| CC(C)COCC(CN(Cc1ccccc1)c1ccccc1)N1CCCC1 (stereo not drawn) [bepridil] | 9 µM |
| COc1cc(OC)c2cc(-c3ccncc3)cnc2c1 [DMPQ dihydrochloride] | 9 µM |
| COc1ccc(CCNCc2ccc(OCc3ccc(Cl)nc3)c(OC)c2)cc1OC [SBE 13 hydrochloride] | 9 µM |
| Cc1noc(C)c1Cn1cc(C#N)c2cc(Oc3ccc(NC(=O)[C@@H]4CCCN4)cc3)ccc21 | 9 µM |
| COc1c(C=O)c(O)cc2c1C(=O)c1ccccc1C2=O [Damnacanthal] | 9 µM |
| COc1ccc(CNC(=O)Nc2ncc([N+](=O)[O-])s2)cc1 | 9 µM |
| CC(C)OC(=O)c1cc2c(OCC(O)CNC(C)(C)C)cccc2[nH]1 (stereo not drawn) | 9 µM |
| COc1ccccc1OCCNCC(O)COc1cccc2[nH]c3ccccc3c12 (stereo not drawn) [Carvedilol] | 9 µM |
| O=S(=O)(c1cccc2cnccc12)N1CCCNCC1 [fasudil] | 3 µM |
| Clc1ccccc1C(c1ccccc1)(c1ccccc1)n1ccnc1 [Clotrimazole] | 9 µM |
| CSc1ccc2c(c1)N(CCC1CCCCN1C)c1ccccc1S2 (stereo not drawn) [thioridazine] | 9 µM |
| CCCNCC(O)COc1ccccc1C(=O)CCc1ccccc1 (stereo not drawn) [propafenone] | 9 µM |
| O=C(O)[C@@H]1[C@H]2C[C@H]3c4[nH]c5ccccc5c4CCN3C[C@@H]2CC[C@@H]1O [Yohimbinic acid monohydrate] | 9 µM |
| COc1cc(N2CCC(N)CC2)ccc1Nc1ncc(Cl)c(-c2c[nH]c3ccccc23)n1 | 1 µM |
| Cc1noc(C)c1-c1ccc2c(c1)nc(CCc1ccc(OCCCN(C)C)cc1)n2CCN1CCOCC1 | 9 µM |
| Cc1ccc(NC2=CC(=O)c3sc(C)nc3C2=O)cc1 [Ryuvidine] | 3 µM |
| C[C@]1(O)C[C@@H](c2nc(-c3ccc4ccc(-c5ccccc5)nc4c3)c3c(N)nccn32)C1 [linsitinib] | 9 µM |
| O=C(O)C[C@H](O)C[C@H](O)/C=C/c1c(C2CC2)nc2ccccc2c1-c1ccc(F)cc1 [Pitavastatin calcium] | 1 µM |
| CN1[C@@H]2CC[C@H]1C[C@@H](OC(c1ccccc1)c1ccccc1)C2 [benztropine] | 9 µM |
